4MU fluor – 4-MU region autofluorescence; compound autofluorescence, 340/450 nm, 4-MU equivalents; active compounds read high; max dye-equivalent concentration, M; hit rate 11% among 59,000; in the data active = max dye-equivalent concentration above about 10 nM; inconclusive = mostly about 1.1 nM to 9.6 nM
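Compounds in 100 mM Tris, pH 8.0, sat 15 min at room temperature before fluorescence was read at 340 nm excitation/450 nm emission; a per-plate six-point 4-MU standard curve converted signals to dye-equivalent concentration at each compound concentration.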
A350 autofl – compounds fluorescent in Alexa 350 spectral region; Compound autofluorescence, 340/450 nm, Alexa 350 dye-equivalents; active compounds read high; max dye-equivalent concentration, M; hit rate 11% among 59,000; in the data active = max dye-equivalent concentration above about 10 nM; inconclusive = mostly about 1.1 nM to 9.6 nM
HSD17B inh – blocks hydroxysteroid 17-beta dehydrogenase activity; recombinant HSD17B10, NADH fluorescence kinetic; hit rate 7.6% among 75,000; Potency, µM (titrated, usually from 57.1 µM), hits mostly inhibitors;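 also: the protocol describes HADH2 (HSD17B10) and not the HSD17B4 of the title; nearly all actives have a fitted effect of over 70% in size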
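Enzyme plus compound, 15 min room temperature; substrate mix added (NAD+ 1 mM, beta-hydroxybutyryl-CoA 90 uM final); plates read kinetically for NADH fluorescence. HADH2 was His-tagged, E. coli-derived, 20 nM.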
CRE-bla Fsk – alters forskolin-stimulated CRE reporter signaling in CHO cells; AID 662; hit rate 2.5% among 71,000; CHO CRE-bla reporter (cAMP response element driving beta-lactamase), forskolin EC10, beta-lactamase ratio; Potency, µM (doses to about 38.2 µM), most hits filed as activators; active = well fitted activation curve with a large enough effect in the signal ratio, with a control signal flat, not every such curve was filed as active; inconclusive = small, poorly fitted or top-dose-only effect, or effect the other way, or a change in a side signal; the % refers to the signal ratio
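Titrated compounds plus EC10 NKH 477 on CHO CRE-bla cells, 3 h, 37 °C. CCF4, 2 h RT. Ratio 460/530 nm → AC50.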
AID923 – qHTS Assay for Allosteric/Competitive Inhibitors of Caspase-1: Spectroscopic Profiling in AFC Spectral Region | Potency, µM (series often up to 57.5 µM), hits mostly activators | hit rate 1.1% among 75,000 | AID 923, 2007 | compound fluorescence, AFC spectral region (405/520 nm)
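Compound autofluorescence profiled at 405 nm ex/520 nm em during kinetic caspase 1 run (50 nM enzyme, 5 uM Ac-WEHD-AFC, HEPES pH 7.5, 10 mM DTT). Titration up to 57 uM; baseline from regression intercept, normalized to AFC standard curve.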
HADH2 inhib – blocks human hydroxyacyl-CoA dehydrogenase type II; recombinant HADH2, NADH fluorescence, beta-hydroxybutyryl-CoA; Potency, µM (highest dose often 57.1 µM), hits mostly inhibitors; hit rate 3.4% among 73,000; AID 886; also: nearly all actives have a fitted effect of over 60% in size
Target sequence (Q99714 whole entry, looked up, one chain of several): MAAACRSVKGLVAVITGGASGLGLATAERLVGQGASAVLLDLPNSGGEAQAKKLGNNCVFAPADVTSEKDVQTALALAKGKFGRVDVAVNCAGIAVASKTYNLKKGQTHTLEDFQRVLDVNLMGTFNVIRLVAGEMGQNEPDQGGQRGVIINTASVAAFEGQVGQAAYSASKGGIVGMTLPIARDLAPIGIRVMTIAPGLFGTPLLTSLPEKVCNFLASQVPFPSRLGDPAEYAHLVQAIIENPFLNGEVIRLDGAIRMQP
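E. coli-expressed His-tagged HADH2 tested at 20 nM in alkaline Tris buffer (pH 9.0); oxidation of 90 uM beta-hydroxybutyryl-CoA with 1 mM NAD+ tracked fluorimetrically for 4 min.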
Each line names hits and unclear results; the compound was inactive in the other large screens. Rows were chosen to be rich in hits. Some 14% of all compounds tested hit in one or more screens of this group. Unless noted, calls follow the shape of the dose curve; as a rule, active = well fitted curve in the direction sought with a large enough effect; inconclusive = small, poorly fitted or top-dose-only effect, or another doubt; inactive = no such curve, though single readings can be large; an effect the other way counts as inactive or inconclusive.

COC(=O)C1C(C)OC(=O)NC1c1ccccc1 (centres undefined)	none (no result: 4MU fluor, A350 autofl, CRE-bla Fsk)
CN(C)C(=O)c1c(-c2ccccc2)oc2ccc(O)cc12	4MU fluor 2.1e-07M, A350 autofl 2.4e-07M, HSD17B inh 32µM, CRE-bla Fsk inconclusive
COC(=O)c1ccc(C(NC(=O)OCc2ccccc2)/C(=C/[C@@H](C)C(=O)NC2CCCCC2)c2cccnc2)cc1 (some centres undefined)	none (no result: 4MU fluor, A350 autofl)
COc1ccccc1-c1ccc(=O)n(CC(=O)NCc2ccc3c(c2)OCO3)n1	none
CC1(C)SC2C(N3C(=O)C(c4ccccc4)NC3(C)C)C(=O)N2C1C(=O)O (centres undefined)	HSD17B inh inconclusive (no result: 4MU fluor, A350 autofl, CRE-bla Fsk, HADH2 inhib)
O=C(O)CN(CCN(CC(=O)O)CC(=O)O)CC(=O)O.[Mn]	none
O=C(OCc1nnc(-c2ccccc2)o1)c1cn(-c2ccccc2)nc1-c1ccccc1	HSD17B inh 25µM, CRE-bla Fsk inconclusive
CCn1c(SC(=O)NC2CCCCC2)nnc1-c1cccs1	A350 autofl inconclusive, HSD17B inh 25µM, HADH2 inhib inconclusive
NC(=O)c1nc(N2CCOCC2)nc(N2CCOCC2)n1	4MU fluor 1e-08M, A350 autofl inconclusive
CCN(CC)CCOC(=O)c1c(C)oc2ccc(OC)cc12	none
CCOC(=O)c1sc(NC(=O)c2cccs2)cc1C	4MU fluor 4.04e-07M, A350 autofl 4.31e-07M, HSD17B inh 31.6µM, CRE-bla Fsk inconclusive, HADH2 inhib 31.6µM
CCn1c2ccccc2c2nnc(SCC(=O)c3ccccc3)nc21	CRE-bla Fsk 3.2µM (no result: 4MU fluor, A350 autofl)
O=C(Nc1ccc(N2CCN(C(=O)c3ccccc3)CC2)cc1)c1cc2ccccc2o1	HSD17B inh 3.2µM, CRE-bla Fsk inconclusive
Cc1c(-c2ccccc2)oc2cc(O)ccc2c1=O	none
Cc1ccc(C(=O)Nc2ccccc2N2CCOCC2)c(C)c1	none (no result: 4MU fluor, A350 autofl, CRE-bla Fsk)
COc1ccc2cc(C(c3nnnn3CCc3ccccc3)N3CCC(O)CC3)c(=O)[nH]c2c1 (centres undefined)	4MU fluor inconclusive, A350 autofl inconclusive
O=C(O)Cn1nc(-c2ccccc2)c2ccccc21	HSD17B inh inconclusive, HADH2 inhib inconclusive (no result: 4MU fluor, A350 autofl)
COc1cc(OC)cc([C@H](CNc2ncnc3c2ncn3[C@@H]2O[C@@H](CO)[C@H](O)[C@@H]2O)c2ccccc2C)c1	4MU fluor 1.27e-08M, A350 autofl inconclusive (no result: HSD17B inh, AID923)
COc1ccc(CN(Cc2ccccn2)C(=O)CN2C(=O)C(C)Oc3ccccc32)cc1 (centres undefined)	4MU fluor 1.2e-08M, A350 autofl 1.2e-08M
Cc1cc(C)c2c(n1)sc1c(O)cc(=O)[nH]c12	4MU fluor 1.6e-08M, A350 autofl 1.5e-08M, HSD17B inh 32µM, HADH2 inhib 32µM
O=C1CC(Sc2nnc(-c3ccccc3O)o2)C(=O)N1c1ccccc1 (centres undefined)	HSD17B inh 40µM, CRE-bla Fsk inconclusive
CCc1nnc(NC(=O)CSc2nnc3c4ccccc4n(C)c3n2)s1	none
CCOC(=O)c1cccc(NC(=O)c2cccs2)c1	none
C=CCn1c(=O)n(CCOC)c(=O)c2sc3ccccc3c21	HSD17B inh 32µM, CRE-bla Fsk inconclusive, HADH2 inhib 32µM (no result: 4MU fluor, A350 autofl)
CC1CCC2C(=O)N3CCCC3C(=O)N2C1c1ccc(Br)cc1 (centres undefined)	none (no result: 4MU fluor, A350 autofl, CRE-bla Fsk)
O=C(O)CSc1ccc(N=C=S)cc1	HADH2 inhib inconclusive
COC(=O)CCC(=O)c1oc2ccc(Br)cc2c1N	4MU fluor 1.8e-08M, A350 autofl inconclusive, HSD17B inh 20µM
COc1ccccc1NC(=O)N(Cc1cc2cc(OC)c(OC)cc2[nH]c1=O)CC1CCCO1 (centres undefined)	4MU fluor 1.03e-07M, A350 autofl 9.15e-08M, HSD17B inh 25.1µM, CRE-bla Fsk inconclusive, HADH2 inhib inconclusive
c1cncc(-c2nc(N3CCCCCC3)c3ccccc3n2)c1	HSD17B inh inconclusive, CRE-bla Fsk inconclusive

From PubChem BioAssay
